This is part of a sample that, as a whole, favours compounds with a hit. Of some 83,000 tested, about 20% had one in any assay.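 Step 1: grow cells in 96-well plates. Step 2: add test compound at a single concentration. Step 3: incubate 48 h. Step 4: record percent growth.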 Unmarked numbers belong to inactive results. The source made the active and inactive calls. How the source made its calls: active means growth percent below 10; inactive means the rest.
tested on: HL-60(TB) leukemia; experiment: NCI-60 one-dose screen, 48 h (100 = growth as untreated, 0 = no growth, -100 = all killed); conditions: 10 µM unless noted

| Structure (SMILES) | growth |
| --- | --- |
| CCOc1cccc(NC2=C(Br)C(=O)C(C)=C(C)C2=O)c1 | -12.5% (active) |
| c1cc(C2=N[C@@H]3c4ccccc4C[C@@H]3O2)nc(C2=N[C@@H]3c4ccccc4C[C@@H]3O2)c1 | 105% |
| C(=N\Nc1ccccn1)/c1ccccn1 | 12.3% |

Source: PubChem BioAssay (NCI)
